Assay results as given in PubChem BioAssay AID1159580 (chemical genetic matrix, 2015).
“And” between values parts separate entries of the source, which are not always exact repeats. Equal entries are not always repeated. Among all 5,500 compounds or so, about 2,000 (36%) were called active. About 18% were inconclusive and are not listed. Cut-off read from the data, not from the text of the source: active = normalized growth mostly below about 0.91 (no sharp cut-off); inconclusive = no clear call, values can overlap the other calls; inactive = mostly above about 0.92. Some of the results follow.

Test: chemical genetic growth profiling, strain panel (AID 1159580);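 note: tested at 20 µM; growth read once vehicle control cultures reached saturation at 30 °C; 1 = growth at the plate median or of vehicle wells; lower values mean less growth of the strain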
Conditions: S. cerevisiae deletion strains, growth OD

Measured: normalized growth

O=C1c2c(O)ccc(O)c2C(=O)c2c(NCCNCCO)ccc(NCCNCCO)c21
active: locus YKL068W, active compounds read low 1.06 [resistant] | locus YKL160W, strain elf1, active compounds read low 0.858 | locus YKR001C, strain vps1, active compounds read low 0.74 | locus YLL001W, strain dnm1, active compounds read low 0.727 | locus YLL026W, active compounds read low 0.914 | locus YLR027C, strain aat2, active compounds read low 0.855 | locus YLR113W, strain HOG1, active compounds read low 0.828 | locus YLR221C, strain rsa3, active compounds read low 0.865 | locus YLR262C, strain YPT6 (second series), active compounds read low 0.443 | locus YLR268W, strain sec22, active compounds read low 0.857 | locus YLR320W, strain mms22, active compounds read low 0.248 | locus YLR342W, strain FKS1, active compounds read low 0.83 | locus YLR370C, strain arc18, active compounds read low 0.28 | locus YLR384C, strain iki3, active compounds read low 0.745 | locus YML032C, strain rad52, active compounds read low 0.19 | locus YML120C, strain ndi1, active compounds read low 0.878 | locus YMR058W, strain fet3, active compounds read low 0.396 | locus YMR078C, strain ctf18, active compounds read low 0.429 | locus YMR231W, strain pep5, active compounds read low 0.174 | locus YMR307W, strain GAS1, active compounds read low 0.562 and 0.648 | locus YNL071W, strain lat1, active compounds read low 1.12 [resistant] | locus YNL183C, strain NPR1, active compounds read low 0.815 | locus YNL209W, strain ssb2, active compounds read low 0.825 | locus YNL224C, strain SQS1, active compounds read low 1.08 [resistant] | locus YNL248C, strain rpa49, active compounds read low 0.678 | locus YNL250W, strain rad50, active compounds read low 0.181 | locus YNR049C, strain mso1, active compounds read low 0.912 | locus YNR052C, strain pop2, active compounds read low 0.69 | locus YOL006C, strain TOP1, active compounds read low 0.424 | locus YOR001W, strain rrp6, active compounds read low 0.681 | locus YOR070C, strain gyp1, active compounds read low 0.734 | locus YOR080W, strain dia2, active compounds read low 0.447 | locus YOR083W, strain WHI5, active compounds read low 0.726 | locus YOR106W, strain vam3, active compounds read low 0.363 | locus YOR184W, strain ser1, active compounds read low 0.802 | locus YOR270C, strain vph1, active compounds read low 0.327 | locus YOR290C, strain snf2, active compounds read low 0.653 | locus YPL051W, strain arl3, active compounds read low 0.869 | locus YPL055C, strain LGE1, active compounds read low 0.868
inactive: locus YJR066W, strain TOR1, active compounds read low 0.85 | locus YJR075W, strain HOC1, active compounds read low 0.968 | locus YKL009W, strain mrt4, active compounds read low 0.925 | locus YKL085W, strain MDH1 (second series), active compounds read low 1.05 | locus YKL085W, strain MDH1, active compounds read low 1.05 | locus YKL190W, strain CNB1, active compounds read low 0.998 | locus YKR026C, strain gcn3, active compounds read low 1.04 | locus YKR091W, strain srl3, active compounds read low 1.01 | locus YLL041C, strain sdh2, active compounds read low 1.01 | locus YLR039C, strain RIC1, active compounds read low 0.707 | locus YLR058C, strain SHM2, active compounds read low 1.02 | locus YLR102C, strain apc9, active compounds read low 1.06 | locus YLR258W, strain gsy2, active compounds read low 0.94 | locus YLR262C, strain YPT6, active compounds read low 0.711 | locus YLR330W, strain CHS5, active compounds read low 1.03 | locus YLR342W, strain FKS1 (second series), active compounds read low 0.871 | locus YLR357W, strain rsc2, active compounds read low 0.976 | locus YLR371W, strain rom2, active compounds read low 1.01 | locus YLR418C, strain cdc73, active compounds read low 1.02 | locus YML016C, strain PPZ1, active compounds read low 1.03 | locus YML124C, strain tub3, active compounds read low 1.05 | locus YMR125W, strain sto1, active compounds read low 0.982 | locus YMR129W, active compounds read low 0.941 | locus YMR205C, strain PFK2, active compounds read low 0.975 | locus YMR223W, strain ubp8, active compounds read low 0.91 | locus YMR263W, strain SAP30, active compounds read low 0.954 and 1.02 | locus YNL067W, strain RPL9B, active compounds read low 0.976 | locus YNL128W, strain TEP1, active compounds read low 1.07 | locus YNL175C, strain NOP13, active compounds read low 1.07 | locus YNL197C, strain WHI3, active compounds read low 1.06 | locus YNL233W, strain BNI4, active compounds read low 0.966 | locus YNL271C, strain bni1, active compounds read low 0.944 | locus YNL298W, strain CLA4, active compounds read low 0.989 | locus YNL307C, strain MCK1, active compounds read low 1.08 | locus YNL322C, strain KRE1 (second series), active compounds read low 0.933 | locus YNL322C, strain KRE1, active compounds read low 1.01 | locus YOL012C, strain htz1 0.838 | locus YOL147C, strain pex11, active compounds read low 1.07 | locus YOR061W, strain CKA2, active compounds read low 1.01 | locus YOR069W, strain VPS5, active compounds read low 1.02 | locus YOR083W, strain WHI5 (second series), active compounds read low 1 | locus YOR136W, strain idh2, active compounds read low 1.01 | locus YOR144C, strain elg1, active compounds read low 0.984 | locus YOR231W, strain MKK1, active compounds read low 0.927 | locus YOR265W, strain rbl2, active compounds read low 0.932 | locus YOR316C, strain cot1, active compounds read low 1.06 | locus YPL078C, strain atp4, active compounds read low 0.974 | locus YPL106C, strain sse1, active compounds read low 1.07 | locus YPL240C, strain hsp82, active compounds read low 1.03 | locus YPL241C, strain CIN2, active compounds read low 1.04 | locus YPL256C, strain CLN2, active compounds read low 0.959 | locus YPR119W, strain clb2, active compounds read low 1.05 | locus YPR141C, strain kar3, active compounds read low 1.05 | locus YPR163C, strain tif3, active compounds read low 1.03 | locus YPR167C, strain met16, active compounds read low 0.993 | strain wtn01, active compounds read low 0.963
